Experimental data: PubChem BioAssay (Tox21)
Records with an inconclusive call do not appear. Activity calls are given as the source filed them. Unless noted, calls follow the shape of the full dose curve.

What was measured:
[1] = Nuclear factor erythroid 2-related factor 2/antioxidant responsive element (Nrf2/ARE) small molecule agonists: qHTS cell viability counter screen in human keratinocytes (AID 1919968; active = well fitted curve in the direction sought with a large enough effect in the repeat runs; an effect the other way counts as inactive or inconclusive; also: nearly all actives have a fitted effect of over 55% in size)
Procedure, shortened: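 Seed 1,500 KeratinoSens cells per well, then incubate 5 h at 37 C/5% CO2. Add compounds in DMSO and incubate 23 h. Add CellTiter-Fluor, wait 1 h and read fluorescence.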

[2] = Nuclear factor erythroid 2-related factor 2/antioxidant responsive element (Nrf2/ARE) small molecule agonists: luciferase reporter gene qHTS assay in human keratinocytes (AID 1919969); also: nearly all actives have a fitted effect of over 35% in size
[3] = target: Gonadotropin-releasing hormone receptor (Homo sapiens) (UniProt P30968); assay: Human gonadotropin-releasing hormone receptor (GnRHR) small molecule agonists, calcium flux assay in GnRHR-HEK293 cells (AID 1920063); also: nearly all actives have a fitted effect of over 35% in size
Procedure, shortened: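 Cells: HEK293 stably expressing human GnRHR. Steps: overnight (18 h) culture, 1 h calcium dye loading at 37 C, compound addition, kinetic fluorescence read at 480/540 nm. Each compound tested at 15 concentrations in triplicate.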

[4] = target: KiSS-1 receptor (Homo sapiens) (UniProt Q969F8); assay: Human kisspeptin (KISS1R) small molecule agonists, calcium flux assay in KISS1R-HEK293 cells (AID 1920064; active = well fitted curve in the direction sought with a large enough effect in the repeat runs; an effect the other way counts as inactive or inconclusive)
Procedure, shortened: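 Cells plated and incubated 18 h; dye added, 1 h at 37 C; compounds in DMSO pinned in; signal read at 480/540 nm every second for 3 min. Each compound tested at 15 concentrations in triplicate.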

[5] = p53 small molecule agonists, cell-based qHTS assay with human liver microsomes (AID 1963577);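 also: p53 response element beta-lactamase reporter cells with liver microsomes plus NADPH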
Procedure, shortened: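 In this qHTS, p53 response-element beta-lactamase cells receive test compound together with a microsome/NADPH activating system (0.5 mg/mL final each) and are incubated 16 h at 37 C before LiveBLAzer fluorescence detection.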

[6] = p53 small molecule agonists, cell-based qHTS assay with rat liver microsomes (AID 1963578)
Procedure, shortened: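 Agonist mode in p53RE-bla reporter cells, with compounds co-incubated 16 h at 37 C alongside 0.5 mg/mL rat liver microsomes and 0.5 mg/mL NADPH (final), followed by a 2 h LiveBLAzer detection step.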

[7] = p53 small molecule agonists, cell-based qHTS assay with human liver microsomes: qHTS cell viability counter screen (AID 1963579); also: nearly all actives have a fitted effect of over 45% in size
Procedure, shortened: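 Metabolically activated exposure: compounds, human liver microsomes and NADPH (0.5 mg/mL final apiece) were added to p53RE-bla cells seeded 5 h earlier, left 16 h at 37 C, and then assessed for viability by CellTiter-Glo luminescence.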

[8] = p53 small molecule agonists, cell-based qHTS assay with rat liver microsomes: qHTS cell viability counter screen (AID 1963580); also: nearly all actives have a fitted effect of over 45% in size
Procedure, shortened: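 In HCT-116 cells carrying a p53 response element-bla reporter, compounds were metabolically activated in situ by rat liver microsomes with NADPH over 16 h. Cell ATP content then served as the cytotoxicity measure.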

[9] = p53 small molecule agonists, cell-based qHTS assay: qHTS cell viability counter screen (AID 1963581); also: nearly all actives have a fitted effect of over 45% in size
Procedure, shortened: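 Cells: HCT-116 with p53 response element-driven beta-lactamase. Treatment: 16 h, 37 C, compounds in DMSO. Read: CellTiter-Glo luminescence after 30 min RT.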

[10] = target: 5-hydroxytryptamine receptor 2A (Homo sapiens) (UniProt P28223); assay: 5-hydroxytryptamine receptor 2A (HTR2A) small molecule antagonists, cell-based qHTS assay (AID 1963586); also: nearly all actives have a fitted effect of over 45% in size
Procedure, shortened: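 Antagonist-mode intracellular calcium assay: DOI (4 nM) added after 5 min compound pre-incubation at room temperature to dye-loaded HTR2A-CHO cells. Fluorescence followed for 3 min, sampled every second.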

[11] = target: 5-hydroxytryptamine receptor 2A (Homo sapiens) (UniProt P28223); assay: 5-hydroxytryptamine receptor 2A (HTR2A) small molecule agonists, cell-based qHTS assay (AID 1963587); also: nearly all actives have a fitted effect of over 30% in size
Procedure, shortened: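 HTR2A-CHO cells, plated 18 h at 37 C/5% CO2, dye-loaded 1 h at 37 C; compounds in DMSO added by pin tool (agonist mode). Intracellular calcium flux read as kinetic fluorescence on FDSS over 2 min at 1 s intervals.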

[12] = target: Muscarinic acetylcholine receptor M1 (Homo sapiens) (UniProt P11229); assay: Cholinergic receptor muscarinic 1 (CHRM1) small molecule antagonists, cell-based qHTS assay (AID 1963588); also: nearly all actives have a fitted effect of over 40% in size
Procedure, shortened: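 CHRM1-CHO calcium-flux assay, antagonist mode. Cells were seeded 18 h, dye-loaded 1 h at 37 C and given compound for 5 min at RT, then acetylcholine was added at 50nM. FDSS fluorescence was read 3 min; 15 concentrations, three runs.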

[13] = target: Muscarinic acetylcholine receptor M1 (Homo sapiens) (UniProt P11229); assay: Cholinergic receptor muscarinic 1 (CHRM1) small molecule agonists, cell-based qHTS assay (AID 1963589); also: nearly all actives have a fitted effect of over 35% in size
Procedure, shortened: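 Agonist-mode qHTS in CHO cells stably carrying human muscarinic M1. Intracellular calcium is tracked by fluorescence every second after compound transfer; each compound runs at 15 concentrations in three independent runs.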

[14] = cAMP Responsive Elements (CRE) small molecule agonists, cell-based qHTS assay (AID 1963590)
Procedure, shortened: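 Agonist mode qHTS in CRE-bla HEK 293T cells: compounds dosed from DMSO for 3 h at 37 C/5% CO2, followed by LiveBLAzer B/G FRET substrate for 2 h at room temperature.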

[15] = cAMP Responsive Elements (CRE) small molecule antagonists, cell-based qHTS assay (AID 1963591; active = well fitted inhibition curve with a large enough effect in the signal ratio in the repeat runs, not every such curve was filed as active; the % refers to the signal ratio)
Procedure, shortened: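 Antagonist mode: test compounds are co-incubated with the adenylyl cyclase activator NKH477 (0.25 uM final) on CRE-bla HEK293T cells for 3 h at 37 °C, followed by LiveBLAzer substrate loading.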

[16] = target: Beta-2 adrenergic receptor (Homo sapiens) (UniProt P07550); assay: Adrenergic beta2 receptor (ADRB2) small molecule antagonists, cell-based qHTS assay (AID 1963592); also: series mostly up to about 92 µM; nearly all actives have a fitted effect of over 50% in size
Procedure, shortened: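 Cells (CHO, stable ADRB2 overexpression) incubated 18-20hr at 37C; compounds added from DMSO; agonist mix (1nM isoproterenol, 100uM IBMX, 25uM Ro-20-1724) added; 0.5hr RT; d2-cAMP and anti-cAMP-cryptate added; 1hr RT; 665/615 nm read.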

[17] = target: Beta-2 adrenergic receptor (Homo sapiens) (UniProt P07550); assay: Adrenergic beta2 receptor (ADRB2) small molecule agonists, cell-based qHTS assay (AID 1963593);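 also: CHO cells stably overexpressing human ADRB2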
Procedure, shortened: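 CHO cells stably over-expressing ADRB2 were plated overnight at 37C, then dosed with compounds plus a stimulation mix containing 100uM IBMX and 25uM Ro-20-1724 for 0.5hr at room temperature. cAMP was measured by HTRF competition, 1hr.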

[18] = target: D(2) dopamine receptor (Homo sapiens) (UniProt P14416); assay: Dopamine D2 receptor (DRD2) small molecule agonists, cell-based qHTS assay (AID 1963594); also: nearly all actives have a fitted effect of over 35% in size
Procedure, shortened: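 HEK293 cells stably expressing DRD2 were cultured 24 h at 37 C, then given Ro20-1724 (0.1 mM final) and compounds for 10 min at room temperature. NKH477 (200nM) was then added for 30 min. cAMP was read by HTRF.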

[19] = target: D(2) dopamine receptor (Homo sapiens) (UniProt P14416); assay: Dopamine D2 receptor (DRD2) small molecule antagonists, cell-based qHTS assay (AID 1963595; active = well fitted inhibition curve with a large enough effect in the signal ratio in the repeat runs, with a control signal flat; the % refers to the signal ratio)
Procedure, shortened: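 Antagonism was scored as restored cAMP in HEK293-DRD2 cells. These cells were stimulated with 200 nM NKH477 and 12 nM quinpirole for 30 min at room temperature, in the presence of 0.1 mM Ro20-1724.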

[20] = G protein-coupled receptor (GPCR) small molecule agonists, calcium flux assay: HEK293 wild type cell line counter screen (AID 1920065)
Procedure, shortened: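 Counter-screen of the Tox21 10K library for non-specific calcium release: dye-loaded cells received compounds in DMSO and were monitored by kinetic fluorescence (480/540 nm, 3 min). Fifteen concentrations, run in triplicate.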

Measured: Potency

KiSS-1 receptor (Homo sapiens), sequence (Q969F8 whole entry, looked up): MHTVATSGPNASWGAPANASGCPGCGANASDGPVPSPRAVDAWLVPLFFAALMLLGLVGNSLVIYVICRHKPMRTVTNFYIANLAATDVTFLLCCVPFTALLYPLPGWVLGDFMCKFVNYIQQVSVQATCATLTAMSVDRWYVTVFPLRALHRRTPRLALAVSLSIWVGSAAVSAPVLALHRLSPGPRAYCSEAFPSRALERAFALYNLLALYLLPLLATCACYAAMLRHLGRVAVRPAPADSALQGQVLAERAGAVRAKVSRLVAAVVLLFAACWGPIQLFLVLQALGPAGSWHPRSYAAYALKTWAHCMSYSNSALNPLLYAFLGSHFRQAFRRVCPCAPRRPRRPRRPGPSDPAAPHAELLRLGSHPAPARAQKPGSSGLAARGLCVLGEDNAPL
D(2) dopamine receptor (Homo sapiens), sequence (P14416 whole entry, looked up): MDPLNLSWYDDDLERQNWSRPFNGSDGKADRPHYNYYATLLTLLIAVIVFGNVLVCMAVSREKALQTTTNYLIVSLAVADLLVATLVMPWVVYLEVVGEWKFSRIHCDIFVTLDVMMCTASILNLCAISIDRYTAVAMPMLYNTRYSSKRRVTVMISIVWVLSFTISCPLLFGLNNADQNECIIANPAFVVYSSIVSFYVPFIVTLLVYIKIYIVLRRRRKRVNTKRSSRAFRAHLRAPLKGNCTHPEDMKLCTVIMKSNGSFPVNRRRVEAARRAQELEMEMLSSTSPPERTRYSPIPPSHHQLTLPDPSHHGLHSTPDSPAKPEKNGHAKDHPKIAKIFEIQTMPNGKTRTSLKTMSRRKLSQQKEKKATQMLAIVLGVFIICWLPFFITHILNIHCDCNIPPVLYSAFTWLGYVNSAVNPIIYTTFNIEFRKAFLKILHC
Beta-2 adrenergic receptor (Homo sapiens), sequence (P07550 whole entry, looked up): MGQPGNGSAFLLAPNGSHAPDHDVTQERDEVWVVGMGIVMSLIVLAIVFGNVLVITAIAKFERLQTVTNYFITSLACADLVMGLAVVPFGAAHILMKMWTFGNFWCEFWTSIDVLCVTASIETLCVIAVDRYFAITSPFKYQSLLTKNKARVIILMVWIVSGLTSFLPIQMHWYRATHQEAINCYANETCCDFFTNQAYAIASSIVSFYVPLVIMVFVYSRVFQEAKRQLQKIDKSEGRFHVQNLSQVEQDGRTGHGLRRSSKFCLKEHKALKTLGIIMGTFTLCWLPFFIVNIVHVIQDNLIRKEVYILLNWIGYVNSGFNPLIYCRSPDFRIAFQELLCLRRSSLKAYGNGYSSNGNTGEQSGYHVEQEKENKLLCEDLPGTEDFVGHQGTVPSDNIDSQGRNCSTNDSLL
5-hydroxytryptamine receptor 2A (Homo sapiens), sequence (P28223 whole entry, looked up): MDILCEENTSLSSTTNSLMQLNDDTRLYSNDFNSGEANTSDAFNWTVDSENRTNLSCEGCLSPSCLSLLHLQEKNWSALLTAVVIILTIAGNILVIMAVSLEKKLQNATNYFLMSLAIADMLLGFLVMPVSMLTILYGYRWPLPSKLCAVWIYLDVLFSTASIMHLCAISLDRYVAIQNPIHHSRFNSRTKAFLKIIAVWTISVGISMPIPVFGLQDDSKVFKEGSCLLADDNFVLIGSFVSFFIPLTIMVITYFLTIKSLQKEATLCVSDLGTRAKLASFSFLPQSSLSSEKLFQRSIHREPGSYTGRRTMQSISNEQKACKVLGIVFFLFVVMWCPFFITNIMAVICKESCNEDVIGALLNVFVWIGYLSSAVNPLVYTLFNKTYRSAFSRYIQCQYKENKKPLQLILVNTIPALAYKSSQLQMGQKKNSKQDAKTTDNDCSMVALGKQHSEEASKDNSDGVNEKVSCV
Gonadotropin-releasing hormone receptor (Homo sapiens), sequence (P30968 whole entry, looked up): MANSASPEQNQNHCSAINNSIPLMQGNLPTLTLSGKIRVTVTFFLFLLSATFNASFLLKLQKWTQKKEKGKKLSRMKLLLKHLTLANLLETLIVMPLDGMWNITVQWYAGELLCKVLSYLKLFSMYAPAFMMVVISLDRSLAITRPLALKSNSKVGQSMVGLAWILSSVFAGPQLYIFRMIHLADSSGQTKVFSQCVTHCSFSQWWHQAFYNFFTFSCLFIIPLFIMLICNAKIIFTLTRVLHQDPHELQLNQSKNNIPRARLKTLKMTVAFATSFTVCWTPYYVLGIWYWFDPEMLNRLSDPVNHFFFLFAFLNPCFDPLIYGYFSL
Muscarinic acetylcholine receptor M1 (Homo sapiens), sequence (P11229 whole entry, looked up): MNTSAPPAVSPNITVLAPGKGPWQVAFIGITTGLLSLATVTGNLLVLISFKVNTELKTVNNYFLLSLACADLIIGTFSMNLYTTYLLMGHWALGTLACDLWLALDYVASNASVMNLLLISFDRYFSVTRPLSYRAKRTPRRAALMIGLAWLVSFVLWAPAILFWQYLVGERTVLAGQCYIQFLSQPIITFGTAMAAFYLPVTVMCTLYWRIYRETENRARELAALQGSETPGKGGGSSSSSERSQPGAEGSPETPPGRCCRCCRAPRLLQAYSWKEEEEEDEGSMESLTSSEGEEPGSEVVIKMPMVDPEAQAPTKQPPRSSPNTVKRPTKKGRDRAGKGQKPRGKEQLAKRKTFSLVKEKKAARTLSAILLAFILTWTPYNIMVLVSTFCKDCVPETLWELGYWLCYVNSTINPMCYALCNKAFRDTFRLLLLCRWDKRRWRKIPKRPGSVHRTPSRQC

C=CCS(=O)(=O)O
not listed: [20]
inactive: all other assays above

O=C1C(c2[nH]c3ccc(S(=O)(=O)O)cc3c2O)=Nc2ccc(S(=O)(=O)O)cc21
not listed: [9] | [20]
inactive: all other assays above

CCN(CCO)c1cccc(C)c1
not listed: [17] | [20]
inactive: all other assays above

O=C(NCC1CCCCN1)c1cc(OCC(F)(F)F)ccc1OCC(F)(F)F (centres undefined)
not listed: [5] | [6] | [7] | [8] | [11] | [17] | [19]
inactive: all other assays above

CCCCCCCCOC(=O)CCCCCCCCC(=O)OCCCCCCCC
not listed: [10] | [20]
inactive: all other assays above

CCCCCCCCCCCC(=O)OCC(C)OC(=O)CCCCC(=O)O (centres undefined)
not listed: [17] | [19] | [20]
inactive: all other assays above

Cc1onc(-c2ccccc2)c1C(=O)Cl
not listed: [20]
inactive: all other assays above

CC(=O)c1sc(C)nc1C
not listed: [17] | [20]
inactive: all other assays above

COc1cc(C(=O)N2CCOCC2)cc(OC)c1OC
not listed: [16] | [20]
inactive: all other assays above

Cc1cccc(Cl)c1
not listed: [17] | [19] | [20]
inactive: all other assays above

CC(C)(C)S
not listed: [17] | [20]
inactive: all other assays above

C#C[C@]1(O)CC[C@H]2[C@@H]3CCC4=CC(=O)CC[C@@H]4[C@H]3CC[C@@]21C
inactive: [1] | [2] | [3] | [4] | [20] | [15] | [16] | [17] | [18] | [19]

O=C(O)CNC(=O)c1ccccc1I
not listed: [11] | [12] | [17] | [18] | [20]
inactive: all other assays above

Nc1c(Br)cc([N+](=O)[O-])cc1Br
not listed: [15] | [20]
inactive: all other assays above

CC(=O)OC/C=C/c1ccccc1
not listed: [14] | [20]
inactive: all other assays above
